Compound activity from PubChem BioAssay.
In the library only some 7.4% were active in any assay of this set; here they are far more common.
NPC1 promoter act – activates the NPC1 promoter | AID 485313 | Potency, µM (doses to about 9.22 µM), usual class: activators | hit rate 2.4% among 320,000 | Huh7 NPC1 promoter luciferase reporter, 24 h; also: nearly all actives have a fitted effect of over 60% in size
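NPC1 promoter–luciferase Huh7 cells; 24 h compound; luminescence.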
FLuc modulator – firefly luciferase modulation, counter-screen for miR-21 project | P08659 | purified FLuc, Km substrates, luminescence inhibition | Potency, µM (series often up to 57.5 µM), usual class: inhibitors | hit rate 6.9% among 360,000 | AID 588342; also: nearly all actives have a fitted effect of over 55% in size
Target sequence (P08659 whole entry, looked up): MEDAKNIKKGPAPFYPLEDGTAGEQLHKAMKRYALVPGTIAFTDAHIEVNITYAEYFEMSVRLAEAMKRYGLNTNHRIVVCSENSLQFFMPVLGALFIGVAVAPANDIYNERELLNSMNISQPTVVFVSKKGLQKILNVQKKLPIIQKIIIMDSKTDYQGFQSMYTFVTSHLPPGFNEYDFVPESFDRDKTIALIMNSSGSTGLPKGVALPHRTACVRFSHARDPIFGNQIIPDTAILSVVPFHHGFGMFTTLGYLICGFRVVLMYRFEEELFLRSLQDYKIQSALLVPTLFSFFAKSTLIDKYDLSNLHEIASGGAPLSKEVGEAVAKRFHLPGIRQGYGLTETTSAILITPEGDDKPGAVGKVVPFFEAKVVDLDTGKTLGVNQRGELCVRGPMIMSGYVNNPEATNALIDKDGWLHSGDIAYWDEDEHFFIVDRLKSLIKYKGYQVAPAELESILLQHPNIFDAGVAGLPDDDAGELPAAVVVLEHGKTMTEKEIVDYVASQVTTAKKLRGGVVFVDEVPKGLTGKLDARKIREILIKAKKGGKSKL
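Purified P. pyralis luciferase (10nM final) with 10uM D-luciferin and 10uM ATP (Km levels) in 50mM Tris acetate pH 7.5, 10mM Mg acetate, 0.01% Tween-20, 0.05% BSA; qHTS 6-point titration, ~60 µM downward; luminescence read.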
SMN2 splice enh – increases expression of the SMN2 splice variant. HEK293 SMN2-luciferase splicing reporter, luminescence, 30-36 h. Potency, µM (highest dose often 46.1 µM), actives largely listed as activators. hit rate 2.8% among 210,000. AID 1458; also: nearly all actives have a fitted effect of over 55% in size
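HEK293 cells carry an SMN2 minigene-luciferase reporter in which exon 7 inclusion puts luciferase in frame. Cells were seeded at 2000 cells/well, attached for 10-12 hours, then exposed to compounds for 30-36 hours at 37C before ONE-Glo luminescence.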
ELG1 genotoxic – inducers of genotoxicity in HEK293T ELG1-luciferase cells; HEK293T ELG1-luciferase reporter, luminescence, 16 h; Potency, µM (highest dose often 46 µM), actives largely listed as activators; hit rate 1.3% among 330,000; AID 504466; also: nearly all actives have a fitted effect of over 60% in size
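Luminescence read-out: rising ELG1-luciferase signal, reflecting elevated ELG1 protein under genetic stress, flags genotoxic compounds. Cells were treated for 16 hr at 37 °C before ONE-Glo detection.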
Rab9 promoter act – Rab9 promoter activation. Huh7 Rab9 promoter-luciferase reporter, luminescence, 24 h. Potency, µM (doses to about 9.22 µM), most hits filed as activators. hit rate 2.8% among 320,000. AID 485297; also: nearly all actives have a fitted effect of over 60% in size
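Cells were plated at 1500 per well in reduced-serum medium with 10% FBS and left 2 h. Compound in DMSO was then added for 24 h at 37 °C. Reporter signal was read by luminescence after 10 min with luciferase detection reagent.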
p53 reactivator – re-activators of mutant p53. hit rate 0.063% among 320,000. AID 504706. H1299 p53-A138V BP100-luciferase reporter, luminescence, 24 h. Potency, µM (highest dose often 92.2 µM), usual class: activators; also: nearly all actives have a fitted effect of over 45% in size
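H1299 (p53-null), stable ts p53-A138V + BP100-Luc; 1000 cells/well, Opti-MEM/10% FBS; cpd 4 pt, 1:5; 24 h, 37 deg C, 5% CO2; detection reagent 10 min RT; luminescence.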
Hits are given with their value; i = inactive; ? = inconclusive; nt = not tested or not shown; [ ] = dose if it differs, or a comment. Calls follow the shape of the dose curve; as a rule, active = well fitted curve in the direction sought with a large enough effect; inconclusive = small, poorly fitted or top-dose-only effect, or another doubt; inactive = no such curve, though single readings can be large; an effect the other way counts as inactive or inconclusive.

SMILES	NPC1 promoter act	FLuc modulator	SMN2 splice enh	ELG1 genotoxic	Rab9 promoter act	p53 reactivator
Cc1c2cnn(CC(=O)N3CCN(c4ccccc4)CC3)c(=O)c2c(C)n1Cc1ccc(F)cc1	nt	?	i	nt	nt	nt
CCC(c1nnc(SCc2nc3ccccc3s2)n1Cc1ccccc1)N(C)C (stereo not given)	i	17µM	i	?	i	i
CC(=O)Nc1ccc(NC(=O)c2ccccc2F)cc1	i	?	?	?	i[1.84 µM]	?
COc1ccc(Nc2ncc(C(=O)N3CCN(Cc4ccccc4)CC3)c3ccccc23)cc1	i	19µM	i	i	i	i
C=CCNC(=S)N/N=C/c1ccc(-c2cc(Cl)ccc2Cl)o1	i	i	nt	i	i	i
COc1ccc(/C=C\C(=O)Oc2cccc(/C=N/NC(=O)Cc3ccc(OC)c(OC)c3)c2)cc1	?	11µM	13µM	?	?	?
C[n+]1ccc(C(=O)Nc2ccccc2Cl)cc1	i	i	nt	i	i	nt
O=C(NCc1ccc2c(c1)OCO2)c1cc(-c2ccccc2)on1	i	i	nt	i	i	i
O=C(Cn1c(SCc2ccc(F)cc2)nc2cccnc21)Nc1ccccc1F	nt	9.53µM	nt	nt	nt	nt
COc1cccc2c1OCC(C(=O)Nc1nccs1)=C2	2.24µM	5.36µM	nt	?	2µM	i
Cn1cc(Br)c(C(=O)Nc2sc3c(c2C(N)=O)CCCC3)n1	i	3µM	nt	i	?	i
CCOc1ccc(S(=O)(=O)N2CCOCC2)cc1NS(=O)(=O)c1ccc(OC)c([N+](=O)[O-])c1	i	i	nt	i	i	i
CC(Sc1nncn1C)C(=O)Nc1nnc(-c2ccccc2)s1 (stereo not given)	?	15µM	14µM	16µM	?	i
Cn1c(/C=N/O)nc2ccccc21	i	i	nt	i	i	i
Cc1ccc(-n2c3c(c(=O)[nH]c2=O)C(NC(=O)c2ccccc2C)(C(F)(F)F)C(=O)N3)cc1 (stereo not given)	nt	i	i	nt	nt	nt
COc1ccc(NC(=S)N2CCC(c3ccccc3)C2)cc1 (stereo not given)	2.5µM	6.7µM	nt	9.2µM	2µM	i
CC1CC(=O)c2cnc(Nc3ccccc3)nc2C1 (stereo not given)	3.2µM	9.5µM	11µM	5.8µM	3.5µM	?
COC(=O)c1ccc(/C=C(\C#N)c2ccccn2)cc1	1.12µM	2.39µM	?	2.59µM	0.891µM	i
Cc1nc2scc(C)n2c(=O)c1S(=O)(=O)Nc1cccc(C(F)(F)F)c1	nt	i	i	nt	nt	nt
COC(=O)C1C(=O)c2c([nH]c(C(=O)OC3CCCCC3)c2C)CC1C (stereo not given)	2.8µM	1.7µM	13µM	?	2.8µM	?
Cc1cc(C)cc(OCC(=O)N2CCC(c3nc4ccccc4o3)CC2)c1	nt	i	nt	nt	nt	nt
COc1cccc(-c2nnc(NC(=O)c3cccc(F)c3)o2)c1	i	17µM	nt	?	i	?
CCSCCCC(=O)O	nt	nt	i[9.22 µM]	nt	nt	nt
Cc1cc(=O)c2c(O)cc(O)c(C)c2o1	nt	nt	i	nt	nt	nt
Cc1cc(-c2nnco2)c(C)n1-c1ccc(F)cc1	i	16.9µM	i	i	i	i
SMILES	NPC1 promoter act	FLuc modulator	SMN2 splice enh	ELG1 genotoxic	Rab9 promoter act	p53 reactivator
Cc1c(NC(=O)c2ccc(N3CCCC3)c([N+](=O)[O-])c2)cccc1-c1nc2ccccc2s1	i	2.69µM	i	i	i	i
COCCCNC(=O)c1c(NC(=O)c2cccs2)sc2c1CCCC2	i	i	i	i	i	i
COc1ccc(-c2nc(Cn3c(SCc4ccccc4F)nc4cccnc43)c(C)o2)cc1	nt	13.5µM	nt	nt	nt	nt
O=C(CCS(=O)(=O)c1ccccc1)Nc1ccc(-c2nc3ccccc3s2)cc1	1.6µM	i	1µM	?	0.5µM	nt
O=C(Nc1ccc(Br)cc1)c1cnc[nH]1	?	24µM	nt	?	3.5µM	i
COc1ccc(NC(=O)Nc2nnc(-c3ccco3)s2)cc1	0.89µM	?	nt	?	1.3µM	i
CNC(=O)Nc1ccc(C2SCCS2)cc1	i	16.9µM	nt	i	i	i
CCc1ccc(C(=O)CSc2nc3cc(S(=O)(=O)N4CCOCC4)ccc3n2CC)cc1	i	13µM	i	i	i	i
O=C(c1ccncc1)N1CCC2(CCCN(c3cccc(-c4ccccc4)c3)C2)CC1	nt	nt	i	nt	nt	nt
CC(=O)NCCN=C(C)c1sc2ccccc2c1O	?	?	?	i	?	i
CN(C)c1ccc(/C=N/NC(=O)c2cnc3ccccc3c2)cc1	i	?	nt	i	i	i
COc1cccc(CNc2cc(C)nc3nc(-c4ccc(C)cc4)nn23)c1	nt	1.7µM	nt	nt	nt	nt
Nc1nc(-c2ccc(F)cc2)cs1	i	?	i	?	?	i
Cc1cc(C)cc(OC(C)C(=O)Nc2nonc2-c2ccc(Br)cc2)c1 (stereo not given)	nt	i	nt	nt	nt	nt
O=C(/C=C\Nc1ccccn1)c1ccccc1	0.631µM	0.675µM	2µM	0.517µM	0.355µM	?
CCCc1nc(Nc2nc3ccccc3o2)nc(C)c1C(=O)OCC	?	2.7µM	?	?	1.8µM	i
NC(=S)c1ncc(C(F)(F)F)cc1Cl	i	i	nt	i	i	i
COc1ccc(-n2c(C)cc(C(=O)COC(=O)Cc3n[nH]c(=O)c4ccccc34)c2C)cc1	i	?	i	i	i	i
Cc1ccc2nc(-c3ccc(N4C(=N)SC5CS(=O)(=O)CC54)cc3)sc2c1 (stereo not given)	?	8.49µM	nt	?	2.82µM	?
Oc1c(C(c2ccccc2)N2CCC(O)CC2)sc2nc(-c3ccco3)nn12 (stereo not given)	nt	i	nt	nt	nt	nt
Cc1cc(C)cc(NC(=O)CN(c2cc(C(F)(F)F)ccc2Cl)S(=O)(=O)c2ccccc2)c1	nt	i	i	nt	nt	nt
CCCC[C@@H](C=O)NC(=O)[C@H](CC(C)C)NC(=O)[C@H](CC(C)C)NC(C)=O	nt	nt	i	nt	nt	nt
CCN(CC)S(=O)(=O)c1ccc2nc(NC(=O)c3cccnc3)sc2c1	nt	19µM	nt	nt	nt	nt
CCCc1cc(=O)oc2cc(C)cc(OCC(=O)NCc3ccncc3)c12	i	i	nt	i	i	i
NC(=O)c1c(NC(=O)c2ccc(F)cc2Cl)sc2c1CCC2	?	13µM	nt	i	?	nt
